An excerpt weighted towards active compounds, which were near 4.8% of everything screened.
hcDAF12 agonist: activators of H. contortus DAF-12 nuclear receptor; HEK293 hcDAF-12 lit1-tk-luc reporter, luminescence; 0% DMSO, 100% Δ7-dafachronic acid; activation, % at 6.8 µM; 370,000 tested, 1.4% active; AID 652067;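 active = activation above the mean of all tested compounds plus 3 SD, cut at about 5.5% in these data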
SMARCA2 act: increases SMARCA2 function in MMTV reporter cells. MG213 cells, MMTV-luciferase reporter, dexamethasone, overnight. activation, % at 9.1 µM. 370,000 tested, 1% active. AID 652017; in the data active = activation above about 7.8%
DAX1 inh-1: NR0B1 (DAX1) inhibition. AID 504766. inhibition, % at 6.75 µM. 340,000 tested, 0.99% active. HEK293 Gal4-DAX1 luciferase reporter, luminescence;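 active = inhibition above the mean over all tested compounds plus 3 SD, cut at about 4.2% in these data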;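 also: inhibition shows as a rise in luminescence from relieved DAX1 repression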
Target sequence (P51843 207-470 limits assumed): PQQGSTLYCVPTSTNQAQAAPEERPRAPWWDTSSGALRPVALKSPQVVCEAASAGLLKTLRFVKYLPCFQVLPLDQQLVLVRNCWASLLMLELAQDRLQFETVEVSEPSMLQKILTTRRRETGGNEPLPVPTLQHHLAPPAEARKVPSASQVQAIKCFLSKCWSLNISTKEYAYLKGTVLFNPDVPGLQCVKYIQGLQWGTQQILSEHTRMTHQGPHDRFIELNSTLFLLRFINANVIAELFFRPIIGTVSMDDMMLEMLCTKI
hgDAF12 agonist: hgDAF-12 agonism, primary luciferase screen; HEK293 GAL4-hgDAF12 UAS-luciferase reporter, agonist luminescence; normalized to butyrate control; activation, % at 6.8 µM; 370,000 tested, 1.8% active;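 active = activation above a cutoff set at the mean of all screened compounds plus 3 SD, cut at about 10% in these data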
ssDAF12 agonist: activates DAF-12 receptor from parasite S. stercoralis | HEK293 ssDAF-12/GRIP1 lit1-tk-luc reporter, luminescence; % of 3 µM dafachronic acid response | activation, % at 6.8 µM | 370,000 tested, 1% active;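 active = activation above the mean over all tested compounds plus 3 SD, cut at about 0.9% in these data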
DAX1 inh-2: blocks DAX1 repression of SF-1 activated StAR promoter; HEK293T StAR-luciferase reporter, SF-1/DAX-1 repression relief; inhibition, % at 6.8 µM; 370,000 tested, 1.1% active;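 active = inhibition above the mean over all tested compounds plus 3 SD, cut at about 3.6% in these data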;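 also: higher inhibition means more luminescence from relief of DAX-1 repression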
SMARCA2 act conf: SMARCA2 activation, confirmation screen; shares compounds with SMARCA2 act; MG213 cells, MMTV-luciferase with dexamethasone, luminescence, overnight; MG213 cells expressing E1A, Rb sequestered; DMSO wells 0%, reference activator 100%; activation, % at 9.1 µM; 3,500 tested, 30% active; AID 652260;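 active = activation above its plate's cutoff, the mean activation of tested wells plus 3 SD, cut at about 7.9% in these data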
GAL4-VP16 Luc: counter-screen for SMARCA2 activators: GAL4-VP16 luciferase reporter activation. shares compounds with SMARCA2 act. HEK293 GAL4-VP16 pG5luc reporter, luciferase luminescence; scaled: DMSO wells 0%, SAHA wells 100%. activation, % at 9.1 µM. 3,500 tested, 41% active;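 active = activation above the solvent-only control well mean plus 3 SD, averaged across control plates, cut at about 5.2% in these data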
Hits are given with their value.

For CCN(C(=O)CN1C(=O)S/C(=C\c2ccccc2OC)C1=O)C1CCS(=O)(=O)C1 (stereo unspecified) the results were hcDAF12 agonist inactive, SMARCA2 act inactive, DAX1 inh-1 inactive, hgDAF12 agonist inactive, ssDAF12 agonist inactive and DAX1 inh-2 inactive.
Oc1ccc(Br)cc1-c1cc(-c2ccco2)[nH]n1 was read as hcDAF12 agonist inactive, SMARCA2 act inactive, DAX1 inh-1 inactive, hgDAF12 agonist inactive, ssDAF12 agonist inactive and DAX1 inh-2 inactive.
`CCC1CCC/C1=N\NC(=O)c1ccccc1Cl` (stereo unspecified) gave hcDAF12 agonist inactive, SMARCA2 act inactive, hgDAF12 agonist inactive, ssDAF12 agonist inactive and DAX1 inh-2 inactive.
For COc1ccc(OCC(=O)Nc2ccc(Cl)cc2)cc1 the results were hcDAF12 agonist inactive, SMARCA2 act inactive, DAX1 inh-1 inactive, hgDAF12 agonist inactive, ssDAF12 agonist inactive and DAX1 inh-2 inactive.
`N#C/C(C(=O)NCc1ccccc1)=C1/N=C(NC(=O)c2ccco2)c2ccccc21` gave hcDAF12 agonist inactive, SMARCA2 act 10.2, DAX1 inh-1 inactive, hgDAF12 agonist inactive, ssDAF12 agonist inactive, DAX1 inh-2 inactive, SMARCA2 act conf inactive and GAL4-VP16 Luc inactive.
For N#Cc1ccc(/C=C\c2nccc3c2[nH]c2ccccc23)cc1 the results were hcDAF12 agonist inactive, SMARCA2 act 9.9, DAX1 inh-1 inactive, hgDAF12 agonist inactive, ssDAF12 agonist inactive, DAX1 inh-2 inactive, SMARCA2 act conf 10 and GAL4-VP16 Luc inactive.
Screening CCN(CC)CCn1c(=N)n(CC(O)c2ccc(OC)c(OC)c2)c2ccccc21 (stereo unspecified) returned hcDAF12 agonist inactive, SMARCA2 act inactive, DAX1 inh-1 inactive, hgDAF12 agonist inactive, ssDAF12 agonist inactive and DAX1 inh-2 inactive.
For C[C@@H]1O[C@@H](OC[C@H]2O[C@@H](Oc3c(-c4ccc(O)c(O)c4)oc4cc(O)cc(O)c4c3=O)[C@H](O)[C@@H](O)[C@@H]2O)[C@H](O)[C@H](O)[C@H]1O the results were hcDAF12 agonist inactive, SMARCA2 act 8.2, DAX1 inh-1 inactive, hgDAF12 agonist inactive, ssDAF12 agonist inactive, DAX1 inh-2 inactive, SMARCA2 act conf inactive and GAL4-VP16 Luc inactive.
Screening COc1ccc(-c2cc(C(=O)N3CCCCC3)no2)cc1OC returned hcDAF12 agonist inactive, SMARCA2 act 8.7, DAX1 inh-1 inactive, hgDAF12 agonist inactive, ssDAF12 agonist inactive, DAX1 inh-2 inactive, SMARCA2 act conf inactive and GAL4-VP16 Luc 5.3.
`CC(C)COC(=O)c1ccc2c(c1O)C(=O)c1ccccc1C2=O` gave hcDAF12 agonist inactive, SMARCA2 act 8.7, DAX1 inh-1 inactive, hgDAF12 agonist inactive, ssDAF12 agonist inactive, DAX1 inh-2 inactive, SMARCA2 act conf inactive and GAL4-VP16 Luc inactive.
Cc1nn(Cc2ccc(C(=O)NC3CCCCC3)o2)c(C)c1Br was read as hcDAF12 agonist inactive, SMARCA2 act inactive, DAX1 inh-1 inactive, hgDAF12 agonist inactive, ssDAF12 agonist inactive and DAX1 inh-2 inactive.
For COc1ccc(-c2cnc3c(NC=O)cc(-c4ccc(C(=O)N5CCOCC5)cc4)cn23)cc1OC the results were hcDAF12 agonist inactive, SMARCA2 act 12, hgDAF12 agonist inactive, ssDAF12 agonist inactive, DAX1 inh-2 inactive, SMARCA2 act conf inactive and GAL4-VP16 Luc inactive.
Screening CN(C(=O)c1cccc(NC(=O)Cc2ccc(NC(=O)C3CCN(C(=O)C4CCCC4)CC3)cc2)c1)C1CCC1 returned hcDAF12 agonist inactive, SMARCA2 act inactive, DAX1 inh-1 inactive, hgDAF12 agonist inactive, ssDAF12 agonist inactive and DAX1 inh-2 inactive.
`Cc1cccn2c(=O)c3cc(C(=O)NCCN4CCOCC4)c(=N)n(CCc4ccccc4)c3nc12` gave hcDAF12 agonist inactive, SMARCA2 act 10.7, DAX1 inh-1 inactive, hgDAF12 agonist inactive, ssDAF12 agonist inactive, DAX1 inh-2 inactive, SMARCA2 act conf inactive and GAL4-VP16 Luc inactive.
For COc1cccc(CC(=O)n2nc(N)c3cc4ccc(OC)cc4nc32)c1 the results were hcDAF12 agonist inactive, SMARCA2 act inactive, DAX1 inh-1 inactive, hgDAF12 agonist inactive, ssDAF12 agonist inactive and DAX1 inh-2 inactive.
